Source: PubChem (The Scripps Research Institute Molecular Screening Center)
Shown is part of a subset that was picked to be rich in hits.
TTR transcr act = activators of transthyretin transcription; AID 1117267; activation, % at 16.7 µM; SH-SY5Y TTR promoter Gaussia luciferase, luminescence; 100% = recombinant luciferase protein wells; hit rate 1.3% among 92,000;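 active = activation above the mean of all tested compounds plus 3 SD, cut at about 9.5% in these data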;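 also: cells exposed to compounds for one day before reading; 0% = median of all test compound wells on the plate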
HuH7 TTR inh = decreases TTR transcription in HuH7 cells in activator counter-screen. HuH7 TTR promoter-Gaussia luciferase reporter, luminescence. shares compounds with TTR transcr act. AID 1117279. inhibition, % at 16.7 µM. hit rate 4% among 1,100;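 active = average inhibition above the solvent-only control wells' mean plus 3 SD, cut at about 15% in these data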;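 also: 0% = cells with DMSO only and 100% = cells with inhibitor control FD; inhibitors lower well luminescence so higher value means more inhibition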
TTR up confirm = confirmation of human transthyretin transcription activators | activation, % at 16.7 µM | shares compounds with TTR transcr act | AID 1117280 | SHSY5Y TTR promoter Gaussia luciferase, luminescence; 100% = purified Lucia enzyme wells, no cells | 1,100 tested, under 10 active;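 active = mean activation above a set limit taken from the earlier primary screen, cut at about 11% in these data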;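 also: 0% = DMSO-treated cells and 100% = recombinant Lucia luciferase without cells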
An asterisk follows results filed as active.

SMILES | TTR transcr act | others
CC(C)C[C@H](NC(=O)N1CC(=O)Nc2ccccc21)C(=O)N[C@@H](C(=O)O)c1ccccc1 | 0
Cc1cc(N2CCN(C)CC2)nc2ccc(NC(=S)N3CCCCCC3)cc12 | 9.7* | HuH7 TTR inh=-25;TTR up confirm=0
Cc1ccc(C#N)c(SCc2cccc(Br)c2)n1 | 13* | HuH7 TTR inh=-11;TTR up confirm=8
Cc1cc(C)c2c(=O)[nH]c(SCc3ccccc3C)nc2n1 | -1
Cc1nc2ccccc2n1S(=O)(=O)c1ccc(Br)cc1 | 7
C[C@H]1[C@@H](OC(=O)Nc2ccccc2C(F)(F)F)CC[C@@]23CCCN2C(=O)CCC[C@@H]13 | 4
O=C(CC[C@H]1O[C@@H](n2ccc(=O)[nH]c2=O)[C@H](O)[C@@H]1O)N[C@@H](Cc1ccccc1)C(=O)NCc1ccccc1 | 15* | HuH7 TTR inh=-9;TTR up confirm=-1
N/C(=N\OC(=O)c1ccc(OCC(F)(F)F)nc1)c1ccc(Cl)cc1 | 1
NC1=NC(=O)/C(=C/c2ccccc2OCC(=O)Nc2ccc(F)cc2)S1 | 9.9* | HuH7 TTR inh=5;TTR up confirm=0
COC(=O)c1cc(COC(=O)CNC(=O)c2cccc(C)c2)oc1C | -1
O=C(COC(=O)c1ccc(Cl)nc1)Nc1ccc(S(=O)(=O)N2CCCC2)cc1 | 20* | HuH7 TTR inh=-1;TTR up confirm=-1
O=C1C2C3C=CC(C4CC34)C2C(=O)N1c1cccc2ccccc12 (stereo not drawn) | -2
O=C(c1ccccc1)n1ccc2ccc(-c3ccc4ccn(C(=O)c5ccccc5)c4c3)cc21 | 3
O=S1(=O)CC2c3ccccc3CCN2CN1CCc1ccccc1 (stereo not drawn) | -1
Cc1cn(CC(=O)c2ccccc2)c2ccccc12 | 0
O=C1CCC[C@H]2C[C@H](NCc3ccc(Cl)c(C(F)(F)F)c3)CC[C@]23CCCN13 | -1
CCOC(=O)[C@]12CCCC=C1N(CCCOC)C(=O)[C@@H]2CC(=O)N1CCCCC1 | 0
CCOC(=O)N/N=C/c1ccc(F)cc1F | 26* | HuH7 TTR inh=-4;TTR up confirm=0
CCC1CCCCN1C(=O)n1ncc(C(O)(c2ccccc2)c2ccccc2)n1 (stereo not drawn) | 0
COc1ccc(C=O)cc1-c1cc(C(C)=O)c2n(c1=O)CCC2 | 0
Cc1ccccc1-n1c(SCC(=O)Nc2ccccc2)nc2nc3c(cc2c1=O)CCCC3 | 13* | HuH7 TTR inh=-15;TTR up confirm=-1
Cn1c(SCC(=O)Nc2ccc(Cl)cc2F)nnc1-c1ccco1 | -2
COc1ccc(CCNC(=O)c2ccc(-c3ccc([N+](=O)[O-])cc3Cl)o2)cc1OC | -2
CCO/C(C)=N/Oc1cncnc1 | 1
CCOC(=O)c1c(-c2ccc(-c3ccccc3)cc2)csc1NC(=O)CCN1CCOCC1 | -2
SMILES | TTR transcr act | others
COc1ccc(Cl)cc1CN1CCOCC1 | 0
COc1ccc(CN2C(=O)[C@]3(NCCc4c3[nH]c3ccc(OC)cc43)c3cc(F)ccc32)cc1 | 5
Cc1ccccc1CN1CCCCC(NC(=O)Nc2ccccc2)C1=O (stereo not drawn) | 5
CCN(C(=O)CSc1nnc(C)n1Cc1ccccc1)C1CCS(=O)(=O)C1 (stereo not drawn) | 10* | HuH7 TTR inh=-5;TTR up confirm=1
CCN1C(=O)[C@H]2[C@H]3CN=C(SCc4ccc(C(=O)OC)cc4)N3[C@@](Cc3ccccc3)(C(=O)OC)[C@H]2C1=O | -1
Cc1ccc(C(=O)O)cc1-c1ccc(/C=C2/NC(=O)N(c3ccccc3)C2=O)o1 | -1
CCn1c(CN2CCOCC2)nnc1SCC(=O)Nc1cccc(C)c1 | 21* | HuH7 TTR inh=-17;TTR up confirm=-1
Cc1ccnc2nc(C(=O)Nc3ccc(N4CCOCC4)cc3)nn12 | 1
CCn1c(SCC(=O)NCc2ccccc2)nc2nc3c(cc2c1=O)CCCC3 | -1
O=C(COC(=O)CNC(=O)c1ccco1)Nc1ccc(Cl)cn1 | -2
CCCN=C(C)C1=C(O)c2ccccc2C1=O | 2
COc1cccc(OCc2cc(C(=O)N3CCN(C4CCCC4)CC3)no2)c1 | 1
COc1ccc(CCNC(=O)c2ccc(OC)c(OC)c2)cc1OC | 2
Nc1nc(SCCO)[nH]c(=O)c1NC(=O)c1ccccc1F | 20* | HuH7 TTR inh=-12;TTR up confirm=0
CCN(C(=O)Cn1ccc(C(F)(F)F)n1)c1c(N)n(Cc2ccccc2)c(=O)[nH]c1=O | 1
C[C@H](CO)N1C[C@H](C)[C@@H](CN(C)C(=O)c2cc(-c3ccccc3)on2)OCc2cnnn2CCCC1=O | 1
O=C(NCc1ccccc1Br)c1ccco1 | 4
Nc1cccc(S(=O)(=O)N2CCCN(S(=O)(=O)c3ccc4c(c3)OCCO4)CC2)c1 | -1
Cc1cccc(C(=O)Nc2c(-c3ccccc3)nc3ncccn23)c1 | -1
CCC[C@H]1[C@@H](NC(=O)c2cccc(C)c2)CC[C@@]23CCCN2C(=O)CCC[C@@H]13 | -1
O=C(O)CCc1nn2c3ccccc3nc2n(CCN2CCCCC2)c1=O | 2
CN(Cc1ccccc1)C(=O)OCc1cn(Cc2ccc(Cl)cc2)nn1 | -1
CS(=O)(=O)N1c2ccccc2C[C@H]1Cc1cc2ccccc2o1 | -1
CCN(CC)C(=O)COc1ccc(/C=C(\C#N)S(=O)(=O)c2ccccc2)cc1OC | 0
COc1ccc(-c2cn(-c3ccc(Cl)cc3)c3[n+]2CCCCC3)cc1 | 12* | HuH7 TTR inh=0;TTR up confirm=1
SMILES | TTR transcr act | others
CSc1ccccc1C(=O)Nc1cccc(N(C)S(C)(=O)=O)c1 | 0
CCCCOCCCNC(=O)C[C@H]1C[C@@]2(C(=O)OC)C(=C[C@H](C3CCCC3)O[C@@H]2C)N(Cc2ccco2)C1=O | 0
CC(C)C[C@H]1CN=C(Nc2ccccc2)N1CC(C)C | -1
COc1cccc2cc3c(nc12)C[C@@H]1CCCC(=O)N2CCC[C@@]12C3 | 0
CC1(Cc2ccc3ccccc3n2)C(=O)Nc2ccc(OC(F)(F)F)cc21 (stereo not drawn) | -1
COc1ccc(Cl)cc1C(=O)O/N=C(\N)c1ccncc1 | 1
CN1CC(O)([C@H](Cc2ccccc2)NC(=O)OC(C)(C)C)OCC1C(=O)NCc1cccc2ccccc12 (stereo partly drawn) | -4
O=C(NC1CCCCN(Cc2ccc(Cl)cc2)C1=O)c1cccs1 (stereo not drawn) | 1
CCC/C(=N\NC(=O)c1ccccc1C)c1ccccc1 | 10* | HuH7 TTR inh=4;TTR up confirm=-1
COc1ccc(C2C(C#N)=C(N)OC3=C2C(=O)CC(C)(C)C3)cc1 (stereo not drawn) | 2
O=C(COC(=O)c1ccccc1O)NNC(=O)c1ccc(Br)cc1 | 9.9* | HuH7 TTR inh=-5;TTR up confirm=2
